Out of some 5,500 compounds screened, about 2,000 (36%) were called active. About 18% were inconclusive and are not listed. No stated cut-off is given here; in the data, active means normalized growth mostly below about 0.91 (no sharp cut-off); inconclusive means no clear call, values can overlap the other calls; inactive means mostly above about 0.92. Some of the results follow.
Test: chemical genetic growth profiling, strain panel (AID 1159580);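 further: tested at 20 µM; growth read once vehicle control cultures reached saturation at 30 °C; 1 = growth at the plate median or of vehicle wells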
Conditions: S. cerevisiae deletion strains, growth OD

Measured: normalized growth

C#CCOC(=O)C1=CCCN(C)C1
inactive: locus YAL013W, strain DEP1, stronger effect = lower value 1.01 | locus YAL040C, strain CLN3, stronger effect = lower value 1.02 | locus YDR363W, strain ESC2, stronger effect = lower value 0.986 | locus YER002W, strain NOP16, stronger effect = lower value 1.03 | locus YGR078C, strain PAC10, stronger effect = lower value 1.01 | locus YGR229C, strain SMI1, stronger effect = lower value 1.01 | locus YMR263W, strain SAP30, stronger effect = lower value 1 | locus YMR307W, strain GAS1, stronger effect = lower value 0.959 | locus YNL153C, strain GIM3, stronger effect = lower value 1.03 | locus YNL175C, strain NOP13, stronger effect = lower value 1.01 | locus YNL197C, strain WHI3, stronger effect = lower value 0.99 | locus YNL224C, strain SQS1, stronger effect = lower value 0.998 | locus YNL322C, strain KRE1, stronger effect = lower value 1 | locus YOR083W, strain WHI5 (second series), stronger effect = lower value 1

CC(C)(N)Cc1ccccc1
inactive: locus YHR030C, strain SLT2, stronger effect = lower value 1.02 | locus YHR079C, strain IRE1, stronger effect = lower value 1.02 | locus YJL095W, strain BCK1, stronger effect = lower value 1 | locus YJR066W, strain TOR1, stronger effect = lower value 0.947 | locus YLR113W, strain HOG1, stronger effect = lower value 0.965 | locus YNL183C, strain NPR1, stronger effect = lower value 0.937 | locus YOR231W, strain MKK1, stronger effect = lower value 1.01 | locus YPL256C, strain CLN2, stronger effect = lower value 1.03
